JMJD2A Tudor inh: JMJD2A Tudor domain (human) inhibition; 390,000 tested, 4.4% active; Potency, µM (series often up to 114 µM), hits mostly inhibitors; O75164; AlphaScreen JMJD2A-Tudor / H3K4me3 peptide binding; note: nearly all actives have a fitted effect of over 50% in size
BAZ2B block: blocks human BAZ2B | Q9UIF8 | AlphaScreen BAZ2B-H3K14Ac peptide displacement | Potency, µM (titrated, usually from 114 µM), most hits filed as inhibitors | 360,000 tested, 4.4% active | AID 504333; note: nearly all actives have a fitted effect of over 60% in size
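In this displacement format the biotinylated H3(5-23) peptide acetylated at Lys14 serves as ligand at 50 nM, with BAZ2B at 50 nM in PBS pH 7.4 containing 0.01% Tween-20. Donor and acceptor beads are 10 ug/mL final.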
PLK1 PBD inh: inhibitors of human PLK1 polo-box domain binding; P53350; Plk1 PBD binding of FITC phosphopeptide, fluorescence polarization; Potency, µM, usual class: inhibitors; 360,000 tested, 2.8% active; AID 720504; note: series mostly up to about 57 µM; nearly all actives have a fitted effect of over 65% in size
G9a block: inhibitors of human histone lysine methyltransferase G9a. G9a H3K9 monomethylation, AlphaScreen, 2 h. Potency, µM (top dose mostly 102 µM), hits mostly inhibitors. 350,000 tested, 8.8% active; note: nearly all actives have a fitted effect of over 75% in size
Target sequence (Q96KQ7 913-1193 limits assumed): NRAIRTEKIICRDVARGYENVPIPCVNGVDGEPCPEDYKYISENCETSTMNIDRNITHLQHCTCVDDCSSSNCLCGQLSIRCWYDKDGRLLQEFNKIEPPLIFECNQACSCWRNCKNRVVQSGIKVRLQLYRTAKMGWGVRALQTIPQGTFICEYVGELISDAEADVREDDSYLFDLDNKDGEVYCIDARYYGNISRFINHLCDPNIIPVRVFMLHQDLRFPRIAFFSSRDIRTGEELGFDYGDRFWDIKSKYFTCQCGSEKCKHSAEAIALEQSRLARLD
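Quantitative HTS format: methyltransferase activity on a biotin-tagged H3K9 peptide is measured by AlphaScreen, using a rabbit anti-monomethyl-H3K9 antibody with streptavidin donor and anti-IgG acceptor beads. Final levels are 20 nM enzyme, 500 nM peptide, 20 uM SAM; 2 h RT.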
PI5P4K alpha inh: inhibitors of human PI5P4K alpha; P48426; PI5P4Kalpha enzyme, ADP-Glo luminescence, 60 min; hits give low values; max response, %; 330,000 tested, 1.2% active; AID 652105; active = max response of -50% or lower; inconclusive = between -30% and -50%; inactive = -30% or higher; note: value at the top dose of about 77 µM
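qHTS, 1536-well: enzyme/substrate mix, compound by pin tool, 5 microM ATP final; RT 60 min; ADP-Glo reagents 1 (45 min) then 2 (30 min); luminescence.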
HP1b chromo inh: blocks HP1-beta chromodomain binding to methylated histone tails. AID 540317. 390,000 tested, 0.56% active. P83916. AlphaScreen HP1-beta / biotin-H3K9me3 peptide binding. Potency, µM (highest dose often 114 µM), most hits filed as inhibitors; note: nearly all actives have a fitted effect of over 70% in size
Target sequence (P83916 whole entry, looked up): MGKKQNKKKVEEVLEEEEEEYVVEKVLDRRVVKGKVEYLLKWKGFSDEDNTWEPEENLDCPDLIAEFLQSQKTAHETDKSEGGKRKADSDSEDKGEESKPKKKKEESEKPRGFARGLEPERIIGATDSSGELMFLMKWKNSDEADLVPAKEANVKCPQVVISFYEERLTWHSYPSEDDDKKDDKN
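Compound inhibition of the preformed complex between 50 nM HP1-beta and 50 nM biotinylated H3K9me3 peptide was read by AlphaScreen. Buffer was PBS pH 7.4 with 0.01% Tween-20. Incubations ran 30 min at room temperature, with 10 ug/mL donor/acceptor beads.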
Large screens that a line does not name were inactive; ! = repeats disagree. An excerpt weighted towards active compounds, which were near 12% of everything screened. Unless noted, calls come from the whole dose curve; as a rule, active = well fitted curve in the direction sought with a large enough effect; inconclusive = small, poorly fitted or top-dose-only effect, or another doubt; inactive = no such curve, though single readings can be large; an effect the other way counts as inactive or inconclusive.

N#Cc1nc(COc2cccc(Cl)c2)oc1N1CCN(c2ccccc2)CC1	JMJD2A Tudor inh inconclusive, BAZ2B block inconclusive, G9a block inconclusive (no result: PI5P4K alpha inh)
COc1cccc(C2NC(CC(C)C)(C(=O)O)C3C(=O)N(Cc4ccccc4)C(=O)C23)c1O (configuration not stated)	none (no result: PI5P4K alpha inh)
Cc1ccc2c(=O)cc(C(=O)N(Cc3ccc(N(C)C)cc3)C3CCS(=O)(=O)C3)oc2c1 (configuration not stated)	BAZ2B block inconclusive, G9a block inconclusive (no result: PLK1 PBD inh, PI5P4K alpha inh)
COC(=O)C1(C(=O)OC)C[C@H](c2ccc(OC)cc2)N(Cc2ccccc2OC)[C@@H]1c1cccs1	none (no result: JMJD2A Tudor inh, BAZ2B block, G9a block, HP1b chromo inh)
NC(=O)CCCCC1CCSS1 (configuration not stated)	none (no result: JMJD2A Tudor inh, BAZ2B block, PLK1 PBD inh, PI5P4K alpha inh, HP1b chromo inh)
Cc1ccc(C(=O)N/N=C/c2c(O)ccc3ccccc23)cn1	JMJD2A Tudor inh inconclusive, G9a block inconclusive
CSc1ccc(CN(C)CCc2ccccn2)cc1	JMJD2A Tudor inh 25µM, BAZ2B block 32µM, HP1b chromo inh inconclusive (no result: G9a block)
CSc1ncc(CN2CCc3c([nH]c4ccccc34)C2c2cccc(O)c2)cn1 (configuration not stated)	JMJD2A Tudor inh inconclusive, BAZ2B block 40µM (no result: G9a block)
CC(=O)Nc1ccc(SCc2ncc(-c3ccccc3)o2)cc1	PLK1 PBD inh 13µM, G9a block 50µM
O=S(=O)(N=C1C=CC(=NS(=O)(=O)c2ccccc2)c2ccccc21)c1ccccc1	PLK1 PBD inh inconclusive (no result: JMJD2A Tudor inh, BAZ2B block, G9a block, HP1b chromo inh)
CCOC(=O)/C(=C\c1cccnc1)C(=O)c1cc(C(C)=O)c(Nc2ccccc2)s1	JMJD2A Tudor inh inconclusive, BAZ2B block 56.2µM, PLK1 PBD inh inconclusive, G9a block 10µM
COc1ccc2[nH]c(C(=O)O)c(CCN3C(=O)c4cccc([N+](=O)[O-])c4C3=O)c2c1	BAZ2B block 79.4µM, G9a block inconclusive
CC(C)(C)NC(=O)C(c1ccc(C(F)(F)F)cc1)n1c(=O)c(-c2ccco2)nc2ccccc21 (configuration not stated)	PI5P4K alpha inh -64 (no result: JMJD2A Tudor inh, BAZ2B block, G9a block, HP1b chromo inh)
CCc1n[nH]c(=S)n1/N=C/c1ccc2c(c1)OCO2	JMJD2A Tudor inh 4.5µM (no result: G9a block, PI5P4K alpha inh)
CC(=O)NCCC(=O)Nc1cc(S(=O)(=O)N2CCCCC2)ccc1Oc1ccccc1	none (no result: G9a block)
CCOC(=O)C1=C2NC(=O)c3ccccc3N2C(=O)C1	JMJD2A Tudor inh inconclusive, PLK1 PBD inh inconclusive, G9a block 7.94µM, HP1b chromo inh inconclusive
Cc1ccc(CNC(=O)CCCn2c(=O)[nH]c3ccc(Br)cc3c2=O)cc1	none (no result: PLK1 PBD inh, PI5P4K alpha inh)
CC(C)(CS)C(=O)N1CCC[C@H]1C(=O)O	G9a block 4.47µM (no result: JMJD2A Tudor inh, BAZ2B block, PLK1 PBD inh, PI5P4K alpha inh, HP1b chromo inh)
CCN(c1cccc(C)c1)S(=O)(=O)c1nnc(NC(=O)c2ccccc2Cl)s1	none (no result: PLK1 PBD inh, PI5P4K alpha inh)
O=C(NC(=S)Nc1ccccn1)c1ccccc1	G9a block 50µM
COc1ccc(N2CCN(CCCNC(=O)c3ccc4nc(CCc5ccccc5)oc4c3)CC2)cc1	JMJD2A Tudor inh 22µM, BAZ2B block 32µM, G9a block inconclusive (no result: PLK1 PBD inh, PI5P4K alpha inh)
O=S(=O)(NC1CC1)c1ccc(S(=O)(=O)N(Cc2ccccn2)C2CC2)cc1	G9a block 71µM
Cc1ccc(NC(=O)C2=CN3CCS(=O)(=O)N=C3C=C2)cc1	none (no result: BAZ2B block, G9a block)
CC(C)CNC(=O)C1Nc2ccccc2C2C=CCC12 (configuration not stated)	JMJD2A Tudor inh inconclusive, PLK1 PBD inh inconclusive, PI5P4K alpha inh inconclusive (no result: BAZ2B block, G9a block)
CC/C(=N/Nc1ccccc1)c1cnnc(-c2ccccc2)n1	G9a block 7.08µM
CCOC(=O)c1c(-c2ccc(F)cc2)csc1/N=C/N(C)C	PLK1 PBD inh inconclusive
Oc1ccccc1C1=Nc2ncnn2C(c2ccc(F)cc2)C1 (configuration not stated)	BAZ2B block 56.2µM, G9a block 25.1µM
Cc1csc2nc(COC(=O)c3ccc(Cl)c([N+](=O)[O-])c3)cc(=O)n12	JMJD2A Tudor inh 28µM, PLK1 PBD inh inconclusive
COc1ccc(OC)c(CNC(=O)CN(c2ccc(C)cc2)S(=O)(=O)N(C)C)c1	none (no result: PLK1 PBD inh, PI5P4K alpha inh)
Cc1cc(NS(=O)(=O)c2ccc(NC(=O)Cc3cccs3)cc2)no1	none (no result: PI5P4K alpha inh)
Cc1cc(Cl)cc(Cl)c1OCCCCN(C)C	JMJD2A Tudor inh 45µM, G9a block 8.9µM, HP1b chromo inh inconclusive
Cc1ccc2sc(N(CCCN(C)C)C(=O)c3ccc(S(=O)(=O)N(C)C)cc3)nc2c1C	G9a block inconclusive (no result: BAZ2B block)
Cc1cccc(OCC(=O)N/N=C/C=C/c2ccco2)c1	BAZ2B block inconclusive, G9a block 8.91µM, PI5P4K alpha inh -76.0
COc1cc(/C=C(\C#N)C(=O)N2CCc3ccccc32)ccc1O	JMJD2A Tudor inh inconclusive, BAZ2B block inconclusive, G9a block 28.2µM
COCC(=O)N1CCC2(CCCN(Cc3cc(C(F)(F)F)cc(C(F)(F)F)c3)C2)CC1	none (no result: JMJD2A Tudor inh, BAZ2B block, PLK1 PBD inh, PI5P4K alpha inh, HP1b chromo inh)
O=C(NCc1ccccc1)C(=O)Nc1nc(C23CC4CC(CC(C4)C2)C3)cs1	none
CCOC(=O)C[C@@H]1OC[C@H](C(C)C)N1S(=O)(=O)c1ccc(C)cc1	none (no result: JMJD2A Tudor inh, BAZ2B block, G9a block, HP1b chromo inh)
COc1ccc2[nH]c(=O)c(CN(C(=O)c3ccccn3)C3CCCCC3)cc2c1	PLK1 PBD inh inconclusive, G9a block 28µM
Cc1c(C(C)CCCO)oc(=O)c2c1Oc1c(C)c(C(C)C[C@H](C)O)oc(=O)c1C2 (some centres not stated)	none
CC(=O)c1cc(NC(=O)c2ccc(C)cc2)c(=O)oc1C	JMJD2A Tudor inh 20µM, PLK1 PBD inh 11µM, G9a block 18µM
COc1ccccc1CNC(=O)c1cc2c(-c3ccc(Cl)cc3)nn(C)c2s1	none (no result: BAZ2B block, PLK1 PBD inh, PI5P4K alpha inh)
CCOc1ccccc1C1C(C(=O)OC)=C(N)OC2=C1C(=O)CCC2 (configuration not stated)	none (no result: PI5P4K alpha inh)
CCN(CC)CCNC(=O)c1nn(C)c2c1CS(=O)(=O)c1ccccc1-2	G9a block inconclusive (no result: PLK1 PBD inh, PI5P4K alpha inh)

Bioassay records (PubChem)
